Source: PubChem BioAssay (National Center for Advancing Translational Sciences (NCATS))
nsP2pro primary – CHIKV nsP2 protease inhibition, primary qHTS | Potency, µM (doses to about 24.9 µM), actives largely listed as inhibitors | 31,000 tested, 1.1% active | AID 1964107 | FRET peptide cleavage, nsP2pro, fluorescence 1 h | Q8JUX6; also: nearly all actives have a fitted effect of over 60% in size
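FRET cleavage of 2.5 uM peptide 2 by 150 nM CHIKV protease domain at pH 8.0 (Tris, Tween 20). Compounds at 7 concentrations (up to 25 uM) preincubated 15 min. Fluorescence read after 1 h at room temperature.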
CHIKV nsP2 cell – cell-based CHIKV nsP2 protease inhibition, secondary | shares compounds with nsP2pro primary | cell-based CHIKV nsP2 protease reporter assay | Potency, µM (highest dose often 51.1 µM), usual class: inhibitors | 450 tested, 10% active; also: nearly all actives have a fitted effect of over 70% in size
CHIKV NSP2 FL – full-length CHIKV NSP2 protease inhibition, selectivity; shares compounds with nsP2pro primary; Potency, µM (highest dose often 50.7 µM), usual class: inhibitors; Full-length CHIKV NSP2 protease enzymatic counterscreen; 410 tested, 39% active; also: nearly all actives have a fitted effect of over 65% in size
Furin counterscr – selectivity counter-screen for CHIKV nsP2 protease inhibitors: human furin. AID 1964102. 410 tested, 6% active. Recombinant human furin enzymatic counterscreen, fluorogenic substrate. Potency, µM (doses to about 50.6 µM), hits mostly inhibitors. shares compounds with nsP2pro primary
Target sequence (P09958 whole entry, looked up): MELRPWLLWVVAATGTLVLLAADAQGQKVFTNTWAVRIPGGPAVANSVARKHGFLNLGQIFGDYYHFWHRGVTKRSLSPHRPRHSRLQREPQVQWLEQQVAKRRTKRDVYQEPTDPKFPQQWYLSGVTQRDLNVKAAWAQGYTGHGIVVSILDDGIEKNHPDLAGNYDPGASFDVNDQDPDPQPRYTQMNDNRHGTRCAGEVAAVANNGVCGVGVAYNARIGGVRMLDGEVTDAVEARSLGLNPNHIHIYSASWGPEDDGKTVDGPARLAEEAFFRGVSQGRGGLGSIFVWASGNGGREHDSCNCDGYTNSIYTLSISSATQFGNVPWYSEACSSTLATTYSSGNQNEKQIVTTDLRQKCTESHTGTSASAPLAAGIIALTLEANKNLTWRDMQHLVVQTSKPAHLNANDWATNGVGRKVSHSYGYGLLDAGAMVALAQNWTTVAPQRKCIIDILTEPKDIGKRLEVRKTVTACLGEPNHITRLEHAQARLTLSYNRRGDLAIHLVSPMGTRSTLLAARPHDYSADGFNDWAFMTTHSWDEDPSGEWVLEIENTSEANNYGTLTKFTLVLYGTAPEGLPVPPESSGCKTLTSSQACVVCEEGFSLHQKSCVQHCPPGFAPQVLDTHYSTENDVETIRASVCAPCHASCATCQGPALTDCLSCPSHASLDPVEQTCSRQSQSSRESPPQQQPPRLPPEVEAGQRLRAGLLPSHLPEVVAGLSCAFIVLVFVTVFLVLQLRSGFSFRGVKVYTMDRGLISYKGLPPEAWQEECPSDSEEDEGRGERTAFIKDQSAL
nsP2 NS23 pep – blocks CHIKV nsP2 protease cleavage of endogenous NS2/3 peptide; Potency, µM (top dose mostly 51 µM), most hits filed as inhibitors; Purified CHIKV nsP2 protease, endogenous NS2/3 peptide cleavage; shares compounds with nsP2pro primary; 410 tested, 34% active; also: nearly all actives have a fitted effect of over 55% in size
Papain cs – inhibits papain in a CHIKV nsP2 protease selectivity counterscreen | Potency, µM (highest dose often 51 µM), usual class: inhibitors | purified papain protease activity, enzymatic inhibition | shares compounds with nsP2pro primary | 410 tested, 5% active
nsP2pro confirm – CHIKV nsP2 protease inhibition, confirmatory qHTS; 410 tested, 43% active; shares compounds with nsP2pro primary; CHIKV nsP2 protease enzymatic activity, qHTS; AID 1964105; Potency, µM (top dose mostly 25.5 µM), actives largely listed as inhibitors; also: nearly all actives have a fitted effect of over 75% in size
HCV NS3 counter – HCV NS3/4A protease inhibition, counterscreen | Potency, µM (doses to about 50.9 µM), hits mostly inhibitors | HCV NS3/4A protease biochemical counterscreen | shares compounds with nsP2pro primary | 410 tested, 20% active; also: nearly all actives have a fitted effect of over 55% in size
Each line names hits and unclear results; the compound was inactive in the other large screens (follow-up assays come after a bar, where shown). Shown is part of a subset that was picked to be rich in hits. Calls follow the shape of the full dose curve.

COc1ccc2[nH]cc(CCNC(=O)Nc3ccc(F)cc3)c2c1	none
O=C(c1ccc(C(F)(F)F)cc1)N1CCCC(C(=O)N2CCC(c3nc4ccncc4[nH]3)CC2)C1 (stereo unspecified)	none
COCc1nnc(C2CC3(CCN(C(=O)c4cccc(C)c4)CC3)CN2C)o1 (stereo unspecified)	none
O=C(Cc1ccccc1)Nc1nnc(NC2CCN(c3nnc(NC(=O)Cc4ccccc4)s3)CC2)s1	none
COc1cccc(CN2CCC3(CCC3OC)CC2)c1 (stereo unspecified)	none
Cc1ccc(CSc2ncc(Cl)c(C(=O)NCc3ccccc3)n2)cc1	none
CC(C)(C)n1nnnc1C1CC2(CCOCC2)C(=O)N1Cc1cccs1 (stereo unspecified)	none
CC1=C(c2ccc(C)c(C)c2)S(=O)(=O)N=C1N1CCC(C(=O)Nc2ccc(Cl)cc2)CC1	none
Cn1c(C(=O)Nc2ccc3c(c2)OCO3)cc2c1CCN(Cc1cccc(F)c1)C2	none
CC(O)c1ccc(-c2ccc3ncnc(N4CCOCC4)c3c2)o1 (stereo unspecified)	nsP2pro primary 10µM | CHIKV nsP2 cell inconclusive | CHIKV NSP2 FL 16µM | Furin counterscr inactive | nsP2 NS23 pep inconclusive | Papain cs inactive | nsP2pro confirm inactive | HCV NS3 counter 21µM
CCC(C)C(N)C(=O)NCCN1CCOCC1 (stereo unspecified)	none
O=C(O)CCc1ccc(-c2cccs2)n1CC(=O)Nc1ccccc1C(F)(F)F	none | CHIKV nsP2 cell inactive | CHIKV NSP2 FL inactive | Furin counterscr inactive | nsP2 NS23 pep inactive | Papain cs inactive | nsP2pro confirm inconclusive | HCV NS3 counter inactive
Cc1ccccc1-c1nccc2c(=O)cc(C3=CCOCC3)oc12	none
Cc1ccc(OCCn2c(CCNC(=O)/C=C/c3ccccc3Br)nc3ccccc32)cc1	none
C=CCN1C[C@H](C(=O)N(CCCN(C)C)C(=O)NCC)C[C@@H]2c3cccc4[nH]cc(c34)C[C@H]21	nsP2pro primary inconclusive | CHIKV nsP2 cell inactive | CHIKV NSP2 FL inactive | Furin counterscr inactive | nsP2 NS23 pep inactive | Papain cs inactive | nsP2pro confirm inactive | HCV NS3 counter inactive
C[C@]12C=CC(=O)C=C1CC[C@@H]1[C@@H]2[C@@H](O)C[C@@]2(C)[C@H]1CC[C@]2(O)C(=O)COP(=O)(O)O	none
COc1cc(C(=O)O)ccc1NC(=O)[C@@H]1N[C@@H](CC(C)(C)C)[C@](C#N)(c2ccc(Cl)cc2F)[C@H]1c1cccc(Cl)c1F	none
Cc1cccc(-c2noc([C@@H]3Cc4nc[nH]c4CN3C(=O)C3CCCCC3)n2)c1	none
CN(C)[S+](=O)([O-])c1ccc(-c2cncc(NC(=O)c3cccs3)c2)cc1	none
CN(Cc1ccccc1)C(=O)CC1CCN(C(=O)Cc2ccccc2)C1 (stereo unspecified)	none
CC(=O)Nc1ccccc1NC(=O)c1cnn2c(C)cc(C)nc12	none
COCC1=C(C(=O)O)N2C(=O)[C@@H](NC(=O)/C(=N\OC)c3csc(N)n3)[C@H]2SC1	none
CCc1nc2ccc(C(=O)N3CCN(c4cccc(OC)c4)CC3)cc2nc1CC	none
CN1CCC(c2c[nH]c3ccc(NC(=O)c4ccc(F)cc4)cc23)CC1	none
O=C(NCc1ccccc1)c1nc(S(=O)(=O)Cc2ccc(F)cc2)ncc1Cl	nsP2pro primary 7.6µM | CHIKV nsP2 cell 0.46µM | CHIKV NSP2 FL 12µM | Furin counterscr inactive | nsP2 NS23 pep 5.2µM | Papain cs inactive | nsP2pro confirm 3.6µM | HCV NS3 counter inconclusive
Cc1ccccc1C(C(=O)NC1CCCCC1)N(C(=O)Cn1cnc2ccccc21)c1cccc(F)c1 (stereo unspecified)	none
CC(=O)NCCCC(=O)N1CCC2(CC1)CN(S(C)(=O)=O)Cc1ccccc1O2	none
O=c1ncn(Cc2ccccc2)c2ccc(-c3cccnc3)nc12	none
CCC[C@H](N[C@@H](C)C(=O)N1[C@H](C(=O)O)C[C@@H]2CCCC[C@@H]21)C(=O)O	none
CC(=O)Nc1cc2c(s1)CNCC2	none
CCCCOc1ccc(C(=O)CCN2CCCCC2)cc1	nsP2pro primary 2.21µM | CHIKV nsP2 cell inconclusive | CHIKV NSP2 FL 10.3µM | Furin counterscr inconclusive | nsP2 NS23 pep 13µM | Papain cs inconclusive | nsP2pro confirm 8.96µM | HCV NS3 counter inactive
O=c1cc(-c2cccnc2)oc2c(NCCc3ccccn3)nccc12	none
COc1ccc(CNc2ccc(S(=O)(=O)Nc3nccs3)cc2)c(O)c1	none
COc1ccc(CNC(=O)C2CCC(CNS(=O)(=O)c3ccc4c(c3)CCCC(=O)N4)CC2)cc1 (stereo unspecified)	none
CCCCN1C[C@H](O)[C@@H](O)[C@H](O)[C@H]1CO	none
CN(C)C/C=C/C(=O)Nc1cc2c(Nc3ccc(F)c(Cl)c3)ncnc2cc1O[C@H]1CCOC1	none
COC(=O)c1cc(CN2CCN(C(=N)N)CC2)cc(C(=O)N2CCN(C(=O)c3ccc(C(=N)N)cc3)CC2)c1	nsP2pro primary inconclusive | CHIKV nsP2 cell inactive | CHIKV NSP2 FL 14.6µM | Furin counterscr 9.19µM | nsP2 NS23 pep inconclusive | Papain cs inconclusive | nsP2pro confirm inconclusive | HCV NS3 counter inactive
O=C(Nc1cnc(N2CCN(c3ccccc3)CC2)c(C(=O)O)c1)c1cccs1	nsP2pro primary 2.5µM | CHIKV nsP2 cell inactive | CHIKV NSP2 FL 2.1µM | Furin counterscr inconclusive | nsP2 NS23 pep 6.5µM | Papain cs inactive | nsP2pro confirm 5.7µM | HCV NS3 counter 2.9µM
C=C(C)C(=O)OC1[C@@H]2C(=C)C(=O)O[C@@H]2C[C@@H](C)[C@@H]2C=CC(=O)[C@@]12C (stereo partly specified)	none
C(#Cc1cccc(CN2CCOCC2)c1)CCN1CCCCC1	nsP2pro primary 9.9µM | CHIKV nsP2 cell inactive | CHIKV NSP2 FL inconclusive | Furin counterscr inactive | nsP2 NS23 pep inconclusive | Papain cs inactive | nsP2pro confirm inconclusive | HCV NS3 counter inactive
CC(=O)N[C@H](CC(C)C)c1nc(-c2ccc(C)nn2)no1	none
COc1cc(F)c(CN2CCC3(CCCNC3)C2)c(F)c1 (stereo unspecified)	none
CCCCOC(=O)c1ccnc2cc(C(OCCN3CCCCC3)c3ccccc3C)sc12 (stereo unspecified)	none
CNC(=O)c1ccccc1Oc1nc(Nc2cc(OC)c(OC)c(OC)c2)ncc1Br	none
COC(=O)c1ccc(O)c2ncc(-c3ccc(C(=O)N4CCNCC4)cc3)cc12	none
O=C1C(Cl)=C(N2CCOCC2)C(=O)N1c1ccc(Cl)c(Cl)c1	nsP2pro primary inconclusive | CHIKV nsP2 cell inconclusive | CHIKV NSP2 FL inconclusive | Furin counterscr inactive | nsP2 NS23 pep inconclusive | Papain cs inconclusive | nsP2pro confirm 3.1µM | HCV NS3 counter inactive
CN1CCC(N2CC[C@H](c3nc4ccc(C(F)(F)F)cc4[nH]3)C2)CC1	none
O=C(O)c1ccc(-c2ccc3ncnc(N4CCOCC4)c3c2)o1	none
O=C(Nc1ccc(N2CCC(N3CCCCC3)CC2)c(C(=O)O)c1)c1ccccc1	nsP2pro primary 10.7µM | CHIKV nsP2 cell inactive | CHIKV NSP2 FL 2.91µM | Furin counterscr inconclusive | nsP2 NS23 pep 9.19µM | Papain cs inactive | nsP2pro confirm 6.34µM | HCV NS3 counter 1.83µM
NCCc1noc(-c2ccccc2)n1	none
O=C(O)c1cc(-c2ccc(/C=C3\SC(=S)N(Cc4ccccc4)C3=O)o2)ccc1Cl	nsP2pro primary inconclusive | CHIKV nsP2 cell inactive | CHIKV NSP2 FL inactive | Furin counterscr inactive | nsP2 NS23 pep inactive | Papain cs inconclusive | nsP2pro confirm inactive | HCV NS3 counter inactive
Cc1cccc(-n2cnc3cc(C(=O)N4CCCC(c5ccccc5)C4)ccc32)c1 (stereo unspecified)	none
C/C=C/c1ccc(OC)cc1	none
